Bioassay records: PubChem BioAssay, several laboratories
A selection: hits, their analogues and other compounds. The true share with any hit is near 1.7%.
PrP 5UTR inh: suppresses PrP 5' UTR mRNA reporter expression; cell-based PrP 5' UTR mRNA reporter, plate reader; inhibition, % (concentration not given with the values); 340,000 tested, 0.35% active; AID 488862; in the data active means inhibition above about 52%; further: 0 = median of the neutral control wells
BJeLR lethal: kills HRASV12-expressing BJeLR cells; AID 1554; BJeLR (HRASV12) viability, CellTiter-Glo ATP luminescence, 48 h; 300,000 tested, 0.17% active; inhibition, % (concentration not given with the values); in the data active means inhibition above about 50%
Yp Topo-I inh: blocks Yersinia pestis topoisomerase I activity; Y. pestis Topo-I cleavage product accumulation, plate reader; activity, % at 10 µM; 360,000 tested, 0.064% active; AID 504884; in the data active means activity above about 50%, passing the limit was not always enough
PfHsp40 yeast: compounds rescuing yeast from Plasmodium falciparum HSP40 toxicity. S. cerevisiae expressing PfHsp40, growth rescue, ATP luminescence. 340,000 tested, 0.68% active. growth rescue, % at 12.5 µM; in the data active means growth rescue above about 28%, passing the limit was not always enough;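 further: yeast W303a lacking pdr1 and pdr3 grown in galactose medium; growth measured after three days at 30 °C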
PrPC surface inh: reduces human prion protein on the cell surface. cell surface PrPC, TR-FRET read-out. inhibition, % at 13.8 µM. 370,000 tested, 0.43% active; in the data active means inhibition above about 24%; further: 0% = median of the test wells and 100% = reference compound wells
PriA SSB inh: K. pneumoniae PriA-SSBct interaction inhibition; AlphaScreen SSBct-PriA binding, biotinylated peptide; inhibition, % at 33 µM; 430,000 tested, 0.6% active; AID 1272365; in the data active means inhibition mostly above about 37%, no sharp cut-off; inactive means mostly below about 20%;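 further: plate controls were negative control peptide for no effect and reference peptide for full effect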
* marks the source's active call; other numbers are inactive results; ? = inconclusive; . = no result shown.

SMILES	PrP 5UTR inh	BJeLR lethal	Yp Topo-I inh	PfHsp40 yeast	PrPC surface inh	PriA SSB inh
CN=c1scc(-c2cc(OC)ccc2OC)n1N=Cc1c(C)[nH]c2ccccc12	.	.	.	.	.	45*
O=C(CSc1cccc2cccnc12)Nc1cccc(C(F)(F)F)c1	.	.	.	.	.	126*
COc1ccc(C)c2sc(N(CCCn3ccnc3)C(=O)Cc3ccccc3)nc12	.	.	.	.	.	33*
O=C1c2ccccc2-n2c1nc1ccccc1c2=O	-46	-4	2	58*	1	0
O=C(COC(=O)c1ccc([N+](=O)[O-])o1)Nc1ccc2c(c1)OCO2	-25	.	8	67*	-22	-1
CC(C)CC(=O)/C(=C/c1ccc(N(C)C)cc1)n1cncn1	-3	7	-3	-1	6	8
O=C(COc1ccccc1Cl)NCCCn1nc(-c2ccc(F)cc2)ccc1=O	.	.	.	.	.	-8
O=C1c2cccc(O)c2C(=O)c2c(O)cc(CO)cc21	.	-8	.	.	.	6
CCn1c(SCC(=O)Nc2cc(C)on2)nnc1-c1cccc(C)c1	-47	3	11	1	-10	0
Cc1cccc(N2CCN(C(=O)c3cc(S(=O)(=O)N4CCOCC4)cn3C)CC2)c1C	-18	5	21	1	0	-8
CCn1nccc1C(=O)Nc1ccc(F)cc1	.	.	.	.	.	1
COc1ccc(-c2cc(-c3cc(C)ccc3O)[nH]n2)cc1	-61	-4	-13	?	10	-2
CC(OC(=O)CNS(=O)(=O)c1ccc2ccccc2c1)C(=O)N(C)c1ccccc1 (stereo not drawn)	-5	2	17	0	0	1
CCn1nccc1C(=O)Nc1ccc(N=Nc2ccccc2)cc1	.	.	.	.	.	46*
CCC(C)Sc1cc(-c2nc3ccc(C)cn3c2NCc2ccccc2)ccc1OC (stereo not drawn)	0	5	9	?	11	39*
C=CCc1cccc(/C=N/NC(=O)CCCNc2ccc(C)cc2)c1O	-16	4	-3	93*	0	.
Cc1ccccc1N1CCN(C(=O)COc2cc(=O)n(C)c3ccccc23)CC1	.	.	.	.	5	.
CC(=NNc1ccccc1)c1c(O)n(Cc2ccccc2)c(=O)[nH]c1=O	.	.	.	.	.	13
O=C(c1cccc(COc2ccc(Cl)cc2Cl)c1)N1CCN(c2ccccn2)CC1	-148	0	21	28*	6	-4
CS(=O)(=O)Cc1ccc(C(=O)Nc2nc(-c3ccccn3)cs2)cc1	.	.	.	.	.	17
Cc1cc(Br)ccc1NC(=O)CSc1cccc2cccnc12	.	.	.	.	.	82*
Cc1cc2cc(CNC(=O)c3cccc(Cl)c3)ccc2n1C	.	.	.	.	.	-8
COc1cccc(/C=N/Nc2ncnc3scc(-c4ccccc4)c23)c1O	50	70*	67*	422*	3	.
COc1ccc(C(=O)On2c(-c3ccc(Br)cc3)nc3ccccc3c2=O)cc1	-16	-2	11	375*	-5	-6
Cc1ccoc1C(=O)Nc1ccc2ccccc2c1	10	-7	-2	2	-29	-2
SMILES	PrP 5UTR inh	BJeLR lethal	Yp Topo-I inh	PfHsp40 yeast	PrPC surface inh	PriA SSB inh
CCOc1cc(/C=C2\SC(=S)N(NS(=O)(=O)c3ccc(C)cc3)C2=O)ccc1O	-11	-6	4	59*	-23	0
CC(=O)NC(c1ccco1)c1cc(F)c2cccnc2c1O (stereo not drawn)	1	.	8	3	1	73*
CN(C)c1ccc(NS(=O)(=O)c2cc(Cl)ccc2Cl)cc1	-19	-19	-6	0	5	35
CCOC(=O)C(C)/C(C)=N/NC(=O)c1cc2ccccc2cc1O (stereo not drawn)	-27	5	-13	156*	-4	.
CCCC12CN3CC(C)(CN(C1)C3c1cccs1)C2=O (stereo not drawn)	.	-9	2	.	-3	-8
Cc1ccsc1C=NNc1nc(=O)[nH]nc1C	.	.	.	.	.	67*
CCCN1CCCc2cc(CCNC(=O)c3cc(OC)cc(OC)c3)ccc21	.	.	.	.	.	59
Cc1ccccc1NC(=S)NN=C1CC(C)(C)Oc2ccc(O)cc21	.	.	.	.	.	47*
COc1cc(Sc2ccc(C)cc2)c(OC)cc1N	-7	-8	-17	0	4	79*
O=C(Cc1ccccc1Cl)Nc1ccccc1Cc1nc(-c2cccs2)no1	.	.	.	.	.	-3
COc1ccc(NS(=O)(=O)c2ccc(C)cc2)c([N+](=O)[O-])c1	-8	2	2	2	-2	27
O=C(NCC1(c2ccccc2)CCCC1)C(=O)NCC1(c2ccccc2)CCCC1	-4	-2	4	0	-7	-16
N#Cc1c(-c2ccccc2)nc(SCC(=O)Nc2ccccc2F)[nH]c1=O	-6	.	5	-1	15	-1
CN(C)n1cccc1/C=C(\C#N)S(=O)(=O)c1cccc(Cl)c1	-11	-1	2	32*	7	-5
Cc1cc(C(=O)NNC(=O)c2ccc(Cl)cc2)c2ccccc2n1	-19	.	2	65*	3	-18
Oc1c(I)cc(I)c2cccnc12	-13	4	2	?	-4	58*
CCCNC(=O)c1ccc2c(=O)n(CC3CCCO3)c(SCc3ccc([N+](=O)[O-])cc3)nc2c1 (stereo not drawn)	.	.	.	.	.	15
O=C(Nc1ccccc1N1CCCCC1)c1cc(S(=O)(=O)N2CCOCC2)ccc1F	-9	.	38	10	0	47*
c1ccc(CNc2nc(Cc3ccsc3)cs2)cc1	.	.	.	.	.	-8
COCCn1cc(NC(=O)Nc2cc(C)ccc2OC)c2ccccc21	.	.	.	.	.	37*
CCCN1C(=O)/C(=C/C=C2\N(CC)c3ccccc3C2(C)C)SC1=S	-14	-4	7	1	1	5
CC(C)Nc1nc(-c2ccccn2)nnc1-c1ccccc1	.	.	.	.	.	154*
O=C(NCc1ccc2c(c1)OCO2)c1cccc(C(=O)NCc2ccc3c(c2)OCO3)c1	-29	2	12	-1	7	2
Oc1ccc(C=NNc2ccccn2)c(O)c1	5	.	-5	-1	23	95*
S=C(NCc1ccco1)Nc1ccc(Cl)cc1	-17	5	-4	0	2	-3
Nc1cc2c3c(c1)CCC(=O)N3CCC2	.	.	.	.	.	9
O=C(Cc1cc(-c2ccccc2F)on1)Nc1ccc2c(c1)OCCO2	.	.	.	.	.	6
O=C(Nc1nc(-c2ccccn2)cs1)c1c[n+]2cccnc2[nH]1	.	.	.	.	.	99*
N#Cc1nc(-c2ccc(F)cc2)oc1N1CCCCC1	-6	-2	1	0	4	10
c1ccc(Cn2cc(-c3ccccc3)cn2)cc1	-33	.	6	0	3	-4
